# Source: PubChem BioAssay
# Assay: small-molecule binders of probe aNOTCH3, primary screen, biochemical, small-molecule microarray, 635/667 nm fluorescence (AID 1120);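 also: probe is a biotin-tagged antibody raised against NOTCH3 rather than NOTCH3 protein; score merges spot fluorescence near 667 nm with spot signal to noise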
# Conditions: higher = more signal
row,Structure (SMILES),composite z-score
1,C=C(COC)/C(=C/C[C@@H](OC(C)=O)c1ccccc1OCCO)c1cc(C(=O)OC)ccc1OC,0.213
2,C=CCN1C(=O)[C@]2(O[C@H](CCO)[C@@H]([Si](C)(C)c3ccc(OC)cc3)[C@@H]2C)c2ccccc21,-0.157
3,COc1ccc(CCNC(=O)[C@@H]2c3ccccc3C(=O)N(CC34CC5CC(CC(C5)C3)C4)[C@H]2c2ccc(CO)cc2)cc1,0.0206
4,C=CCC(OC(C)=O)[C@@H]1[C@@H](N(Cc2cccc3ccccc23)C(=O)c2ccc(C)cc2)c2cc(OCCCO)ccc2N1C(=O)c1ccc2ccccc2n1 (some centres undefined),0.366
5,COCCCNC(=O)[C@@H]1c2ccccc2C(=O)N(Cc2cc(C(F)(F)F)cc(C(F)(F)F)c2)[C@H]1c1ccc(CO)cc1,0.531
6,CCOC(=O)C[C@H]1[C@H](OC(=O)c2ccc(C(=O)c3ccccc3)cc2)[C@@H](NC(=O)c2ccc3ccccc3c2)c2cc(OCCCO)ccc2N1C(=O)c1ccc2ccccc2n1,0.134
7,C=CCN1C(=O)[C@]2(O[C@H](CCn3cc([C@H](O)c4ccccc4)nn3)[C@@H]([Si](C)(C)c3ccc(OC)cc3)[C@@H]2C)c2cc(N3C(=O)c4cccc5cccc3c45)ccc21,-0.141
8,CN(C)CCCC[C@@H]1NC(=O)[C@H]2C[C@@H](C(=O)O)[C@@H](c3cccc(OCCO)c3)N2C1=O,0.601
9,C=CCC(OC(C)=O)[C@@H]1[C@@H](N(Cc2ccc(-c3cccc(C(F)(F)F)c3)o2)C(=O)c2cccc3ccccc23)c2cc(OCCCO)ccc2N1C(=O)c1ccc2ccccc2c1 (some centres undefined),0.147
10,C=C(COC)/C(=C/C[C@H](OC(=O)c1ccncc1)c1ccc(OCCO)cc1)c1cc(C(=O)OC)ccc1OC,0.325
11,COCCOC(=O)N1C(=O)[C@@]2(c3cc(C#CCC(C(=O)OC)C(=O)OC)ccc31)[C@H](C(=O)N1CCc3cc(OC)c(OC)cc3C1)[C@H]1C(=O)O[C@H](c3ccccc3)[C@H](c3ccccc3)N1[C@@H]2c1ccc(O)cc1,0.23
12,Cc1ccc(S[C@]2(C(=O)NC3CC3)CC(=O)N(Cc3cc(C(F)(F)F)cc(C(F)(F)F)c3)[C@@H]2c2ccc(CO)cc2I)cc1,-0.512
13,COc1ccc([Si](C)(C)[C@H]2[C@H](CCn3cc([C@H](O)c4ccccc4)nn3)O[C@@]3(C(=O)N(C)c4c(Br)cc(C)cc43)[C@@H]2C)cc1,-0.259
14,CCCCC(O)C1C=CC2C(=O)NC(=O)C2N1Nc1ccc(Cl)cc1Cl (centres undefined),0.23
15,C=CCC(OC(C)=O)[C@@H]1[C@@H](N(Cc2ccc(-c3ccccc3)cc2)C(=O)c2ccc(-c3ccccc3)cc2)c2cc(OCCCO)ccc2N1C(=O)c1ccc2ccccc2n1 (some centres undefined),0.195
16,COc1ccc([Si](C)(C)[C@H]2[C@H](CCO)O[C@@]3(C(=O)N(Cc4ccccc4)c4ccc(N(C=O)c5ccccc5)cc43)[C@@H]2C)cc1,0.0576
17,CN(C)CCCC[C@@H]1NC(=O)[C@H]2C[C@@H](C(=O)NCc3ccc(F)cc3)[C@@H](c3ccc(O)cc3)N2C1=O,-0.136
18,COC(=O)[C@@]1(Cc2ccc(F)cc2)[C@H]2c3cc(C(=O)N(C)C)n(CCO)c3C[C@H]2CN1C(=O)c1ccccc1,-0.0448
19,C=C(/C(=C/C[C@@H](OC(C)=O)c1ccccc1OCCO)c1cc(C(=O)OC)ccc1OC)C(C)C,0.217
20,CCCCN1CC=CC23O[C@@H]4/C=C\CCC(C)OC(=O)C4[C@H]2C(=O)N(C(C)CO)[C@@H]3C1=O (some centres undefined),-0.0498
21,NCCCC[C@@H]1NC(=O)[C@H]2C[C@@H](C(=O)NCc3ccc(F)cc3)[C@@H](c3cccc(OCCO)c3)N2C1=O,0.156
22,COc1cccc(C[C@H]2C[C@@H](CO[Si](C(C)C)(C(C)C)C(C)C)N3C(=O)[C@@]4(C(C)=O)O[C@@]23[C@@H]2C(=O)N(C)C(=O)[C@@H]24)c1,-0.231
23,CC#CCO[Si](C#CCCCCCC)(C(C)C)C(C)C,-0.597
24,O=C1NC(=O)C2C1C=CC(C(O)c1ccc(F)cc1)N2Nc1ccccn1 (centres undefined),-0.004

# Assay: small-molecule binders of probe aNOTCH2, primary screen, biochemical, small-molecule microarray, 635/667 nm fluorescence (AID 1121);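 also: score merges feature fluorescence read at 667 nm with its signal to noise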
# Conditions: higher = more signal
row,Structure (SMILES),composite z-score
1,CCCCC=C[C@@H](NC(=O)c1ccc(C(F)(F)F)cc1)c1ccccc1,-0.125
2,CC(c1ccccc1)C(O)C1C=CC2C(=O)N(c3ccccc3)C(=O)C2N1Nc1ccc(C#N)cc1 (centres undefined),-0.0062
3,CC(C)(C)N1CC=CC23O[C@@H]4/C=C\CCCOC(=O)C4[C@H]2C(=O)N(CCCCCCO)[C@@H]3C1=O (some centres undefined),-0.117
4,COc1ccc(C(O)C2C=CC3C(=O)N(C)C(=O)C3N2Nc2ccc([N+](=O)[O-])cc2[N+](=O)[O-])cc1OCc1ccccc1 (centres undefined),0.29
5,C=CC[C@]1(C(=O)N(C)C)COC(c2ccc(OCCCO)cc2)=N1,0.107
6,C[C@@H](OCc1ccccc1)C1NC(=O)[C@@]23C(=O)N[C@@H](Cc4ccccc4)C2[C@H](C)[C@@]2(C)O[C@H]2C3/C=C/C/C=C\CNC(=O)[C@H](Cc2ccccc2)NC1=O (some centres undefined),-0.153
7,COc1ccc([Si](C)(C)[C@H]2[C@H](CCO)O[C@@]3(C(=O)N(Cc4ccc(N5CCOC5=O)cc4)c4ccccc43)[C@@H]2C)cc1,-0.1
8,C=CCC(OC(C)=O)[C@@H]1[C@@H](N(Cc2ccc(-c3ccccc3)cc2)C(=O)c2ccc(C)cc2)c2cc(OCCCO)ccc2N1C(=O)c1ccc2ccccc2c1 (some centres undefined),-0.127
9,CC(C)C(=C=CC[C@@H](O)c1cccc(OCCO)c1)CCO,-0.0519
10,COCCOC(=O)N1C(=O)[C@@]2(c3cc(C#CC4(O)CCCCCC4)ccc31)[C@H](c1ccc(OCCO)cc1)N1[C@H](c3ccccc3)[C@H](c3ccccc3)OC(=O)[C@H]1[C@@H]2C(=O)N1CCCCCCC1,0.0899
11,Cc1ccc(F)cc1S(=O)(=O)N[C@@H]1CCN(Cc2ccc3[nH]ccc3c2)C1,-0.176
12,C=C(COC)/C(=C/C[C@@H](OC(C)=O)c1ccccc1OCCO)c1cc(C(=O)OC)ccc1OC,-0.122
13,C=CCN1C(=O)[C@]2(O[C@H](CCO)[C@@H]([Si](C)(C)c3ccc(OC)cc3)[C@@H]2C)c2ccccc21,-0.129
14,COc1ccc(CCNC(=O)[C@@H]2c3ccccc3C(=O)N(CC34CC5CC(CC(C5)C3)C4)[C@H]2c2ccc(CO)cc2)cc1,-0.132
15,C=CCC(OC(C)=O)[C@@H]1[C@@H](N(Cc2cccc3ccccc23)C(=O)c2ccc(C)cc2)c2cc(OCCCO)ccc2N1C(=O)c1ccc2ccccc2n1 (some centres undefined),0.0239
16,COCCCNC(=O)[C@@H]1c2ccccc2C(=O)N(Cc2cc(C(F)(F)F)cc(C(F)(F)F)c2)[C@H]1c1ccc(CO)cc1,0.0282
17,CCOC(=O)C[C@H]1[C@H](OC(=O)c2ccc(C(=O)c3ccccc3)cc2)[C@@H](NC(=O)c2ccc3ccccc3c2)c2cc(OCCCO)ccc2N1C(=O)c1ccc2ccccc2n1,0.0683
18,C=CCN1C(=O)[C@]2(O[C@H](CCn3cc([C@H](O)c4ccccc4)nn3)[C@@H]([Si](C)(C)c3ccc(OC)cc3)[C@@H]2C)c2cc(N3C(=O)c4cccc5cccc3c45)ccc21,-0.126

row,Structure (SMILES),composite z-score
1,CN(C)CCCC[C@@H]1NC(=O)[C@H]2C[C@@H](C(=O)O)[C@@H](c3cccc(OCCO)c3)N2C1=O,0.124
2,C=CCC(OC(C)=O)[C@@H]1[C@@H](N(Cc2ccc(-c3cccc(C(F)(F)F)c3)o2)C(=O)c2cccc3ccccc23)c2cc(OCCCO)ccc2N1C(=O)c1ccc2ccccc2c1 (some centres undefined),-0.12
3,C=C(COC)/C(=C/C[C@H](OC(=O)c1ccncc1)c1ccc(OCCO)cc1)c1cc(C(=O)OC)ccc1OC,-0.123
4,COCCOC(=O)N1C(=O)[C@@]2(c3cc(C#CCC(C(=O)OC)C(=O)OC)ccc31)[C@H](C(=O)N1CCc3cc(OC)c(OC)cc3C1)[C@H]1C(=O)O[C@H](c3ccccc3)[C@H](c3ccccc3)N1[C@@H]2c1ccc(O)cc1,-0.0715
5,Cc1ccc(S[C@]2(C(=O)NC3CC3)CC(=O)N(Cc3cc(C(F)(F)F)cc(C(F)(F)F)c3)[C@@H]2c2ccc(CO)cc2I)cc1,0.381
6,COc1ccc([Si](C)(C)[C@H]2[C@H](CCn3cc([C@H](O)c4ccccc4)nn3)O[C@@]3(C(=O)N(C)c4c(Br)cc(C)cc43)[C@@H]2C)cc1,-0.103
7,CCCCC(O)C1C=CC2C(=O)NC(=O)C2N1Nc1ccc(Cl)cc1Cl (centres undefined),0.0264
8,C=CCC(OC(C)=O)[C@@H]1[C@@H](N(Cc2ccc(-c3ccccc3)cc2)C(=O)c2ccc(-c3ccccc3)cc2)c2cc(OCCCO)ccc2N1C(=O)c1ccc2ccccc2n1 (some centres undefined),-0.12
9,COc1ccc([Si](C)(C)[C@H]2[C@H](CCO)O[C@@]3(C(=O)N(Cc4ccccc4)c4ccc(N(C=O)c5ccccc5)cc43)[C@@H]2C)cc1,-0.0984
10,CN(C)CCCC[C@@H]1NC(=O)[C@H]2C[C@@H](C(=O)NCc3ccc(F)cc3)[C@@H](c3ccc(O)cc3)N2C1=O,-0.0423
11,COC(=O)[C@@]1(Cc2ccc(F)cc2)[C@H]2c3cc(C(=O)N(C)C)n(CCO)c3C[C@H]2CN1C(=O)c1ccccc1,0.0746
12,C=C(/C(=C/C[C@@H](OC(C)=O)c1ccccc1OCCO)c1cc(C(=O)OC)ccc1OC)C(C)C,-0.0548
13,CCCCN1CC=CC23O[C@@H]4/C=C\CCC(C)OC(=O)C4[C@H]2C(=O)N(C(C)CO)[C@@H]3C1=O (some centres undefined),-0.0907
14,NCCCC[C@@H]1NC(=O)[C@H]2C[C@@H](C(=O)NCc3ccc(F)cc3)[C@@H](c3cccc(OCCO)c3)N2C1=O,-0.0995
15,COc1cccc(C[C@H]2C[C@@H](CO[Si](C(C)C)(C(C)C)C(C)C)N3C(=O)[C@@]4(C(C)=O)O[C@@]23[C@@H]2C(=O)N(C)C(=O)[C@@H]24)c1,-0.118
16,CC#CCO[Si](C#CCCCCCC)(C(C)C)C(C)C,-0.192
17,O=C1NC(=O)C2C1C=CC(C(O)c1ccc(F)cc1)N2Nc1ccccn1 (centres undefined),-0.0771
